PubChem BioAssay
Several values for one entry are separate records, joined by “and”; a condition that tells them apart may be missing. Identical values can stand only once. A structure can be active in one record and inactive in another. Activity calls are given as the source filed them.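 The calls were made as follows, unless noted: active = compounds whose cell count with miR-34 switched on is under 0.7 times the count with it off; inactive = the rest.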

Tests used:
[1] = liver-stage malaria parasite growth inhibition, primary screen, cell-based, HepG2, luciferase luminescence, HepG2 viability (AID 624349; in the data active = parasite load remaining mostly below about 12%, no sharp cut-off; inactive = mostly above about 10%;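 also: 100% = mean of DMSO negative control wells on the same plate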); conditions: P. berghei liver stage in HepG2, luciferase luminescence, concentration not given here; parasite load remaining: stronger effect = lower value; viability: measured here: HepG2 viability without parasites
[2] = stimulators of nuclear beta-catenin in C2C12, primary screen, imaging, WNT3A-conditioned medium, mouse C2C12, NPC library (AID 1117326; in the data active = nuclear beta-catenin stimulation mostly above about 4.2%, no sharp cut-off; inactive = mostly below about 10%); conditions: stronger effect = higher value
[3] = stimulators of insulin release from INS-1E, primary screen, cell-based, 5 mM glucose, NPC library (AID 1117329;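 active = compound raises insulin release from rat beta cells at 5 mM glucose, no numeric limit stated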); conditions: rat INS-1E insulin secretion, at 10 µM, stronger effect = higher value
[4] = growth inhibition of GSK3B-pretreated HCT116 cells – cell-based, CellTiter-Glo, 0.2 to 20 µM (AID 1117336;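 active = compounds lowering colon cancer cell viability after pretreatment blocking the GSK3B kinase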); conditions: HCT116 viability after GSK3B inhibitor, at 20 µM, stronger effect = higher value
[5] = inhibition of endothelial tube formation, primary screen, imaging, VEGF stimulated, CD31 staining, tube area, NPC library (AID 1117340;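 active = compound that reduces growth-factor-driven endothelial tube area in a mixed cell culture, no cutoff stated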); conditions: VEGF-stimulated ADSC/ECFC co-culture, at 10 µM, stronger effect = higher value
[6] = glucagon-like peptide 1 release enhancers, primary assay, NCI-H716 cell line, NPC library (AID 1117341;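 active = compound raises GLP1 secretion from the human gut endocrine cells, with no numeric limit stated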); conditions: NCI-H716 cells, at 10 µM, stronger effect = higher value
[7] = HCT116 colon cancer cell growth inhibition, primary screen, CellTiter-Glo luminescence, NPC library (AID 1117342;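 active = compounds that lower survival of HCT116 colon cancer cells in the luminescence readout, no numeric limit stated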); conditions: at 20 µM (top of the series)
[8] = CellTiter-Glo luminescent readout of SW480 viability loss, NPC library primary (AID 1117343;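 active = compounds that lower viability of the colon cancer cells in the luminescence readout, with no numeric limit stated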); conditions: CellTiter-Glo luminescence; at 20 µM (top of the series)
[9] = decreased DLD-1 cellular survival, CellTiter-Glo luminescent readout, NPC compound collection, primary HTS (AID 1117346;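 active = compounds that lower survival of DLD-1 colon cancer cells in the luminescence readout, no cutoff given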); conditions: DLD-1 viability, CellTiter-Glo luminescence; at 20 µM (top of the series)
[10] = target: 6-phosphogluconate dehydrogenase, decarboxylating (Homo sapiens) (UniProt P52209); assay: 6PGD enzyme inhibitors, primary screen, biochemical, human, recombinant enzyme, NADPH absorbance (AID 1159550;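 active = at least 20% inhibition of 6-phosphogluconate dehydrogenase activity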); conditions: recombinant 6PGD, NADPH absorbance 341 nm; at 10 µM; stronger effect = higher value
[11] = differential killing of epithelial or mesenchymal cells, primary screen, imaging, PC-3E GFP, TEM4-18 mCherry, co-culture (AID 1345086;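 active = compounds killing one labelled cell type while sparing the other, by normalised counts and ratio limits, not self-fluorescent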;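 as to all read-outs here: cells exposed to compound for 72 h before imaging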;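 as to red/green cell ratio (normalised): normalised mesenchymal count divided by normalised epithelial count so high means epithelial killing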); conditions: imaging cell counts, at 1 µM; for red/green cell ratio (normalised): actives lie on both sides
[12] = tested on: Aerobactin synthetase IucA (Klebsiella pneumoniae hvKP1); assay: Biochemical IucA enzyme inhibition primary screen of the Spectrum library (AID 1346200; call rule not given here;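 also: 100% = wells without compound and 0% = wells lacking enzyme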); conditions: malachite green pyrophosphate, A620, at 8 µM, stronger effect = lower value
[13] = sensitizers of A549 cells to miR-34 induction, primary screen, imaging, A549 dox-inducible miR-34, nuclei and caspase counts (AID 1347080); conditions: A549 miR-34 inducible, Hoechst nuclei count, 48 h
[14] = target: NAD(+) hydrolase SARM1 (Homo sapiens) (UniProt Q6SZW1); assay: SARM1 TIR NADase inhibitors, cell lysate, NAD-Glo luminescence (AID 1508614;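 active = compound whose remaining NAD level is above about 45 nM, limit read from the data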;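 also: higher remaining NAD means stronger inhibition of SARM1 NADase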); conditions: SAM-TIR HEK293T lysate NADase, at 1 µM, stronger effect = higher value
[15] = target: Mitogen-activated protein kinase 7 (Homo sapiens) (UniProt Q13164); assay: ERK5 transactivation activators in reporter cells, primary screen, cell-based, HTS (AID 1508626;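 active = luciferase signal above three times the same-plate solvent-only control wells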;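 also: luciferase driven by Gal4-ERK5 fusion binding five Gal4 sites before minimal TATA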); conditions: HeLa Gal4-ERK5 transactivation, 18 h, at 5 µM, stronger effect = higher value
[16] = survival rescue of mitochondrial mutant cells in low glucose, primary screen, MELAS cybrids, Rieske KO mouse fibroblasts, CellTiter-Glo (AID 1508586;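 active = mean z-score across replicates of 1.96 or higher in either the MELAS or the Rieske mutant cell line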;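 also: z relative to plate mean and SD of compound and empty wells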)
[17] = hESC survival regulators, cell-based (AID 493140; call rule not given here;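 also: cells exposed to compounds for four days before counting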); conditions: human embryonic stem cell survival screen; stronger effect = higher value
[18] = viability rescue of complex I mutant cybrids, primary screen, cell-based, galactose medium, ATP luminescence (AID 1645843;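 active = z-score of at least 1.8 in each of two replicates, scored against plate mean and spread of sample wells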;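 also: positive z means more ATP and so rescue of galactose-driven cybrid death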); conditions: complex I mutant cybrid cells, 72 h, stronger effect = higher value
[19] = measured here: epithelial PC-3E GFP cell survival
[20] = measured here: mesenchymal TEM4-18 mCherry cell survival
[21] = measured here: relative caspase fold change +Dox/-Dox
[22] = measured here: total cells with miR-34 induction, stronger effect = lower value
[23] = measured here: total cells without miR-34 induction
[24] = MELAS cybrid survival, CellTiter-Glo 48 h, stronger effect = higher value
[25] = Rieske KO mouse fibroblast survival, CellTiter-Glo 72 h

Sequence of Mitogen-activated protein kinase 7 (Homo sapiens) (Q13164 whole entry, looked up, the tested form may be a part): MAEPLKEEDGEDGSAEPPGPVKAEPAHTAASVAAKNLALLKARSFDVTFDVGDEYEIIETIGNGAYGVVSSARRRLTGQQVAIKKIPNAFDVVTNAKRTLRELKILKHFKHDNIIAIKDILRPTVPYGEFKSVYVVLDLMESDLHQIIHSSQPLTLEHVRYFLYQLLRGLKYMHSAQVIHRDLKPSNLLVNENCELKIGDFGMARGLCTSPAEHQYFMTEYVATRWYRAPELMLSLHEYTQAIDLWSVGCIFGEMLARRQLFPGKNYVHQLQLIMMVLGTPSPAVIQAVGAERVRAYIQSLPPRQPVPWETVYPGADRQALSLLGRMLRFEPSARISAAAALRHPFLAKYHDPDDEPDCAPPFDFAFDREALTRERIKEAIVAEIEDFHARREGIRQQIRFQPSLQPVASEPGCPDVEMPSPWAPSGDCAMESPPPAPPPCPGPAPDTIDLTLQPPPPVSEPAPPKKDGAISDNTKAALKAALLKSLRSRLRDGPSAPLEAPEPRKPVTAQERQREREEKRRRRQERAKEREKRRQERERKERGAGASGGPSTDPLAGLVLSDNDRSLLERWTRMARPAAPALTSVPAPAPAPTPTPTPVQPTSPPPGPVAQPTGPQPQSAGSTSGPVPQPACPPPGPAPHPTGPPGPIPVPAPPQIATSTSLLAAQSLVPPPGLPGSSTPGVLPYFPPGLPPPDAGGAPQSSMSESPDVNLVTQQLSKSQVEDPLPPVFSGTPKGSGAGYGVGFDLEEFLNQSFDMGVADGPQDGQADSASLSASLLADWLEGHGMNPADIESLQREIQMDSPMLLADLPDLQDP
Sequence of NAD(+) hydrolase SARM1 (Homo sapiens) (Q6SZW1 whole entry, looked up, the tested form may be a part): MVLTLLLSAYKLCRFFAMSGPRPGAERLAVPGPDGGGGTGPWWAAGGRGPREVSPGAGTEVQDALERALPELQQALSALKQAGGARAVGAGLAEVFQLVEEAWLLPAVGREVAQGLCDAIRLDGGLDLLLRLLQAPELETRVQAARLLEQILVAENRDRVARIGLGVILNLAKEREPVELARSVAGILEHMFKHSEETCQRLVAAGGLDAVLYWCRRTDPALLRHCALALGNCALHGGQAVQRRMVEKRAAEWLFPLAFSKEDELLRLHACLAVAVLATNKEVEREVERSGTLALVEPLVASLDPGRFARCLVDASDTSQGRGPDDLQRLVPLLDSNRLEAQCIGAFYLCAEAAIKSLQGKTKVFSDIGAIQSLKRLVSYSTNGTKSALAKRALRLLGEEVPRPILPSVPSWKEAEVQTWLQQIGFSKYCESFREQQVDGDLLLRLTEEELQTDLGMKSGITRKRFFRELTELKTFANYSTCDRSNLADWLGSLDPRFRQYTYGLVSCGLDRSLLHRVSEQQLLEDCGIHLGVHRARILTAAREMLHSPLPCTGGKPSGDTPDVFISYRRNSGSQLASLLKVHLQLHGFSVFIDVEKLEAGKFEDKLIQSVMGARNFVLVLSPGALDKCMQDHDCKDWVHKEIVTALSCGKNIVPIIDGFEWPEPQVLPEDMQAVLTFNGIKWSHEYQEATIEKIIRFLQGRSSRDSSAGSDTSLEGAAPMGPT
Sequence of 6-phosphogluconate dehydrogenase, decarboxylating (Homo sapiens) (P52209 whole entry, looked up): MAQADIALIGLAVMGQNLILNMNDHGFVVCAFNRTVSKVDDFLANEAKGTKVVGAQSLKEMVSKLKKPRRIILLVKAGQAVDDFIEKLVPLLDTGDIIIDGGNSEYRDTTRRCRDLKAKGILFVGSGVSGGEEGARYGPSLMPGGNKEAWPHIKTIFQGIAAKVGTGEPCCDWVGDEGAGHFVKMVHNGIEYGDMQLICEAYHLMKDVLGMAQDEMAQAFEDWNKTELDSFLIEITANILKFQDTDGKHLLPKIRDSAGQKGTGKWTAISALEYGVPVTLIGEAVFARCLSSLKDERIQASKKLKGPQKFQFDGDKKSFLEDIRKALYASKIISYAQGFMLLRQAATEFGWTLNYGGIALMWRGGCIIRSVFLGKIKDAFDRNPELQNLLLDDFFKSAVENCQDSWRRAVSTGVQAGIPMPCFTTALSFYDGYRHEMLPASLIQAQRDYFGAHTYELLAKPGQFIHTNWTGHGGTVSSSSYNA

Question: With NC(=O)c1cc([N+](=O)[O-])cc([N+](=O)[O-])c1 as the compound, how does the parasite load remaining [1] read?
Answer: The parasite load remaining was 66.1% (inactive) and 34.1% (inactive).

Question: What about the viability [1] of the same compound?
Answer: Its viability is 71.7% and 90.1%.

Question: And the nuclear beta-catenin stimulation ([2]; at 10 µM)?
Answer: Its nuclear beta-catenin stimulation is -1.3% (inactive).

Question: And the nuclear beta-catenin stimulation ([2]; stimulation, at 2 µM)?
Answer: The nuclear beta-catenin stimulation was -1.6%.

Question: And the insulin secretion stimulation [3]?
Answer: The insulin secretion stimulation was 0.7% (inactive).

Question: What about the viability decrease [4] of the same compound?
Answer: The viability decrease was 30.5% (inactive).

Question: What about the tube area decrease [5] of the same compound?
Answer: Its tube area decrease is -14.6% (inactive).

Question: And the GLP1 secretion stimulation [6]?
Answer: The GLP1 secretion stimulation was -0.8% (inactive).

Question: And the inhibition of viability [7]?
Answer: Its inhibition of viability is 37.6% (inactive).

Question: What about the viability decrease (inhibition) [8] of the same compound?
Answer: Its viability decrease (inhibition) is 67.6% (active).

Question: What about the viability decrease (inhibition) [9] of the same compound?
Answer: The viability decrease (inhibition) was 6.7% (inactive).

Question: What about the inhibition [10] of the same compound?
Answer: The inhibition was 8.1% (inactive).

Question: And the red/green cell ratio (normalised) [11]?
Answer: The red/green cell ratio (normalised) was 0.97 (inactive).

Question: And the normalised cell number [11, 19]?
Answer: Its normalised cell number is 0.99.

Question: What about the normalised cell number [11, 20] of the same compound?
Answer: The normalised cell number was 0.96.

Question: And the activity remaining [12]?
Answer: Its activity remaining is 116% (inactive).

Question: And the fold change ([13]; stronger effect = lower value)?
Answer: The fold change was 0.831 (inactive).

Question: What about the fold change [13, 21] of the same compound?
Answer: Its fold change is 2.03.

Question: What about the cell count [13, 22] of the same compound?
Answer: Its cell count is 10800.

Question: And the cell count [13, 23]?
Answer: The cell count was 12900.

Question: What about the remaining NAD [14] of the same compound?
Answer: Its remaining NAD is 10 nM (inactive).

Question: And the luciferase signal [15]?
Answer: Its luciferase signal is 40 AU (inactive).

Question: Which parasite load remaining [1] does the source give for CCCCCCCCCCCCCCCC[N+](C)(C)C here?
Answer: The parasite load remaining was 86.4% (inactive) and 31.9% (inactive).

Question: And the viability [1]?
Answer: Its viability is 75.1% and 81.2%.

Question: And the nuclear beta-catenin stimulation ([2]; at 10 µM)?
Answer: Its nuclear beta-catenin stimulation is 19.2% (inactive).

Question: And the nuclear beta-catenin stimulation ([2]; stimulation, at 2 µM)?
Answer: The nuclear beta-catenin stimulation was 9.4%.

Question: And the insulin secretion stimulation [3]?
Answer: The insulin secretion stimulation was -0.3% (inactive).

Question: And the viability decrease [4]?
Answer: The viability decrease was 100% (active).

Question: And the tube area decrease [5]?
Answer: The tube area decrease was 109% (active).

Question: What about the GLP1 secretion stimulation [6] of the same compound?
Answer: The GLP1 secretion stimulation was 40.8% (active).

Question: And the inhibition of viability [7]?
Answer: The inhibition of viability was 102% (active).

Question: And the viability decrease (inhibition) [8]?
Answer: Its viability decrease (inhibition) is 123% (active).

Question: What about the viability decrease (inhibition) [9] of the same compound?
Answer: The viability decrease (inhibition) was 104% (active).

Question: And the inhibition [10]?
Answer: The inhibition was -5.61% (inactive).

Question: And the red/green cell ratio (normalised) [11]?
Answer: The red/green cell ratio (normalised) was 0.49 (inactive).

Question: And the normalised cell number [11, 19]?
Answer: The normalised cell number was 0.64.

Question: And the normalised cell number [11, 20]?
Answer: Its normalised cell number is 0.31.

Question: What about the activity remaining [12] of the same compound?
Answer: The activity remaining was 108% (inactive).

Question: What about the fold change ([13]; stronger effect = lower value) of the same compound?
Answer: Its fold change is 0.616 (active) and 0.9 (inactive).

Question: And the fold change [13, 21]?
Answer: Its fold change is 3.21 and 2.28.

Question: And the cell count [13, 22]?
Answer: Its cell count is 4400 and 4060.

Question: What about the cell count [13, 23] of the same compound?
Answer: Its cell count is 7150 and 4510.

Question: What about the z-score [16, 24] of the same compound?
Answer: Its z-score is -0.416 (inactive).

Question: What about the z-score [16, 25] of the same compound?
Answer: The z-score was -0.288.

Question: And the remaining NAD [14]?
Answer: Its remaining NAD is 10 nM (inactive).

Question: And the luciferase signal [15]?
Answer: The luciferase signal was 96 AU (inactive).

Question: Which results are given for NCC(CC(=O)O)c1ccc(Cl)cc1 (configuration not stated)?
Answer: survival [17]: 9.17 (inactive); nuclear beta-catenin stimulation ([2]; at 10 µM): -0.5% (inactive); nuclear beta-catenin stimulation ([2]; stimulation, at 2 µM): 0.7%; insulin secretion stimulation [3]: 2.7% (inactive); viability decrease [4]: -7.8% (inactive); tube area decrease [5]: -22.1% (inactive); GLP1 secretion stimulation [6]: -2.6% (inactive); inhibition of viability [7]: -14.8% (inactive); viability decrease (inhibition) [8]: -1.8% (inactive); viability decrease (inhibition) [9]: 7.35% (inactive); inhibition [10]: 5.14% (inactive); red/green cell ratio (normalised) [11]: 0.69 (inactive); normalised cell number [11, 19]: 1.3; normalised cell number [11, 20]: 0.89; activity remaining [12]: 103% (inactive); fold change ([13]; stronger effect = lower value): 1.01 (inactive) and 0.984 (inactive) and 0.815 (inactive); fold change [13, 21]: 1.78 and 1.11 and 0.933; cell count [13, 22]: 7900 and 7930 and 10200; cell count [13, 23]: 7820 and 8060 and 12600; z-score [16, 24]: -0.717 (inactive); z-score [16, 25]: -0.464; remaining NAD [14]: 10 nM (inactive); luciferase signal [15]: 56 AU (inactive); z-score [18]: 0.635 (inactive)

Question: What does the source list for CC(C)=CC1C(C(=O)OCc2cccc(Oc3ccccc3)c2)C1(C)C (configuration not stated)?
Answer: parasite load remaining [1]: 123% (inactive); viability [1]: 88.5%; nuclear beta-catenin stimulation ([2]; at 10 µM): 1.3% (inactive); nuclear beta-catenin stimulation ([2]; stimulation, at 2 µM): 2.5%; insulin secretion stimulation [3]: 2.9% (inactive); viability decrease [4]: -21.3% (inactive); tube area decrease [5]: -14.2% (inactive); GLP1 secretion stimulation [6]: 1.7% (inactive); inhibition of viability [7]: 15.9% (inactive); viability decrease (inhibition) [8]: 16.2% (inactive); viability decrease (inhibition) [9]: 31.4% (inactive); inhibition [10]: -5.61% (inactive); red/green cell ratio (normalised) [11]: 0.95 (inactive); normalised cell number [11, 19]: 1.25; normalised cell number [11, 20]: 1.19; activity remaining [12]: 99.1% (inactive); remaining NAD [14]: 10 nM (inactive)
